# Assay outcomes (PubChem BioAssay)
# Shown are actives, neighbours in structure and some others; about 5.9% of the full set was active somewhere.
# Gal4-VP16 FLuc = VP16 counterscreen qHTS for inhibitors of ROR gamma transcriptional activity. Potency, µM (series often up to 53.6 µM), inactives show at the highest dose activity, negative = inhibition, hits mostly inhibitors. Drosophila S2 Gal4-VP16 UAS-luciferase, luminescence, 20 h. 3.5% of 310,000 active;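 further: Gal4-VP16 expression switched on by copper sulfate through the metallothionein promoter; on the % scale 0 is the no-effect control and ±100 the full control effect; nearly all actives have a fitted effect of over 50% in size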
# GLP1R ag = qHTS of GLP-1 Receptor Agonists; HEK293 GLP-1R CRE-luciferase, luminescence, 4-6 h; cells express a hypersensitive GLP-1R form; Potency, µM (titrated, usually from 45.6 µM), inactives show at the highest dose activation, most hits filed as activators; 0.007% of 380,000 active; AID 624172, 2012; further: % of control where 0% means no effect
# Target sequence (P43220 whole entry, looked up): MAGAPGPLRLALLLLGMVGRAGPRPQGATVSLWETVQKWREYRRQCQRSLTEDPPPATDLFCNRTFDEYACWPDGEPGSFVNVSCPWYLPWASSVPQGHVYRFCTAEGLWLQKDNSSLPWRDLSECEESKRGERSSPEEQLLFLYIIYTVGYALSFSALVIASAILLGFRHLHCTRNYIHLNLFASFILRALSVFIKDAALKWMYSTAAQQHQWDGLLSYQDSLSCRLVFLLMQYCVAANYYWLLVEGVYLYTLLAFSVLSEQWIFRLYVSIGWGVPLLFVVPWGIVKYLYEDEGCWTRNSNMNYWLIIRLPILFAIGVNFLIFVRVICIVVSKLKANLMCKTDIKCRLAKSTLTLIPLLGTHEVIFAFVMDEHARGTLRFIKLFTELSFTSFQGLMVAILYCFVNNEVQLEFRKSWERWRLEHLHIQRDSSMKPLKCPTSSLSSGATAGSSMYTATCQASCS
# GLP-1R inv ag = qHTS of GLP-1 Receptor Inverse Agonists (Inhibition Mode) | Glucagon-like peptide 1 receptor (Homo sapiens), P43220 | HEK293 GLP-1R CRE-luciferase, luminescence, 24 h; GLP-1R form is constitutively active | Potency, µM (series often up to 38.3 µM), without a hit: at the highest dose activity change, negative = inhibition, hits mostly inhibitors | 1.6% of 410,000 active | AID 624417, 2012; further: on the % scale 0 is the no-effect control and ±100 the full control effect; nearly all actives have a fitted effect of over 55% in size
#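 Stable HEK293 clone (constitutively active GLP-1R + cAMP-response luciferase); 200 cells/uL plated, 12 h pre-culture, compound 24 hr, 37 deg C/5% CO2; detection reagent 12 min RT; luminescence.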
# RORg inh = qHTS for inhibitors of ROR gamma transcriptional activity; 5.4% of 310,000 active; Nuclear receptor ROR-gamma (Mus musculus), P51450; Potency, µM (doses to about 53.6 µM), inactives show top-dose activity change, negative = inhibition, actives largely listed as inhibitors; Drosophila S2 Gal4-RORgamma UAS-luciferase reporter, 20 h; AID 2551, 2010; further: on the % scale 0 is the no-effect control and ±100 the full control effect; nearly all actives have a fitted effect of over 60% in size
#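 Stable Schneider cell line, Gal4 DNA-binding domain fused to ROR gamma, UAS-luciferase. Cmpd 1 hr RT → CuSO4 700 uM final → 20 hr RT → luciferase reagent 10 min → luminescence.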
# GLP1R cytotox = qHTS of GLP-1 Receptor Inverse Agonists: Cytotox Screen. HEK293 cAMP-luciferase reporter cells, luminescence, 24 h. Potency, µM (top dose mostly 38.3 µM), for inactives: top-dose activity change, negative = inhibition, most hits filed as inhibitors. 0.13% of 410,000 active;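 further: loss of luciferase light is scored as toxicity; on the % scale 0 is the no-effect control and ±100 the full control effect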
#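 1536-well qHTS counterscreen of the MLSMR; 200 cells/uL, 12 h pre-incubation, 23 nL cpd, 24 h at 37 deg C 5% CO2, luciferase detection reagent, 12 min RT, luminescence. Inhibition = undesired.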
# Starred values were filed as active, the others as inactive; ? = inconclusive; . = not tested or not shown; ! = a repeat was not active; [ ] = another dose, or the depositor's remark. The call rests on the fitted dose curve; in most records, active means well fitted curve in the direction sought with a large enough effect; inconclusive means small, poorly fitted or top-dose-only effect, or another doubt; inactive means no such curve, though single readings can be large; an effect the other way counts as inactive or inconclusive. Potency means the concentration at half of the fitted maximal effect.
SMILES,Gal4-VP16 FLuc,GLP1R ag,GLP-1R inv ag,RORg inh,GLP1R cytotox
Cc1ccc(N(NC(=O)C(O)(c2ccccc2)c2ccccc2)C(=O)CCl)cc1,7.94µM*,-13.9%,?,6.31µM*,?
COC(=O)Cc1ccc(NC(=O)c2ccccc2Cl)cc1,-5.6%[10 µM],2.2%,-10.9%,-18.3%,3.1%
CCOC(=O)N1CCN(S(=O)(=O)c2ccc(C(=O)NNc3nc4c(C)cccc4s3)cc2)CC1,5.01µM*,-2.1%,?,10µM*,-16.5%
Cc1ccc(NC(=O)Cn2c(=O)n(-c3ccc(C)cc3)c(=O)c3ccc(C(=O)NCc4ccccc4Cl)cc32)cc1,.,-3.0%,14.5%,.,0.4%
CCN1CCN(c2cc(-c3ccc(F)cc3)c3c(n2)CCCCCC3)CC1,.,2.0%,.,.,.
COc1cc(/C=N/N=C(N)N)ccc1OCc1ccc(Cl)cc1,-26.8%[10 µM],-6.6%,?,-104.6%,-28.4%
O=C(c1ccc2c(=O)n(C3CCCC3)c(=S)[nH]c2c1)N1CCN(C2CCCCC2)CC1,1.5%,0.2%,-1.8%,-42.0%,-3.8%
COc1ccc(/C=C/C(=O)c2cc(F)ccc2OC(=O)c2ccc(OC)c(OC)c2)cc1OC,?,-1.9%,?,8.91µM*,2.6%
O=C(NNc1nc(-c2ccccc2)cs1)c1cccs1,?,7.4%,?,7.94µM*,?
CC(/C=C/C=C/c1ccccc1)=N\NC(=O)c1cccnc1,3.16µM*,2.6%,64.5%,2.82µM*,0.4%
COc1ccc(SCc2cc(=O)c3cc(Cl)ccc3[nH]2)cc1,.,.,-27.5%,.,-2.3%
CCc1nnc(NC(=O)C2Cc3ccccc3CN2S(=O)(=O)CC)s1 (centres undefined),3.9%,-2.0%,3.8%[0.307 µM],-21.0%,12.6%[0.307 µM]
CCOc1ccccc1NC(=S)NCc1cccn1C,20µM*,10.0%,6.8%,11.2µM*,6.8%
Cc1ccc(C(=O)[C@H](C)CN2CCCCC2)cc1,.,-5.6%,.,.,.
Cc1ccc(-n2c(Cc3noc4ccccc34)n[nH]c2=S)cc1,-26.8%,3.3%,-11.3%[0.307 µM],-7.2%,14.4%[0.307 µM]
Cc1cc(C)nc(Nc2ncc(O)n2-c2ccc(C)c(Cl)c2)n1,?,4.5%,-19.3%,11.2µM*,-9.6%
CC(C)(C)C(=O)Nc1ncc(C(F)(F)F)cc1Cl,20.1%,-9.5%,5.2%,30.6%,-0.1%
CC(=N/O)/C(C)=N\NC(=O)c1ccccn1,5.01µM*,3.2%,11.7%,6.31µM*,-1.8%
COc1ccc(-n2ncc(C(=O)NCCCN3CCCCC3)c2C2CCN(C(=O)OC(C)(C)C)CC2)cc1,.,.,-18.6%,.,3.3%
Cn1cccc1/C=N/NC(=O)c1cccc(OC(F)(F)C(F)F)c1,?,5.3%,-24.1%,10µM*,21.6%
O=C(CSCc1cnn(-c2ccccc2)c1-n1cccc1)NCc1ccccc1F,.,.,12.6µM*,.,1.4%
CCCCC1=CC2=C(OC(C)=O)C(=O)C(C)(OC(=O)C3CCCC3)C(=O)C2=CO1 (centres undefined),-2.0%,.,.,8.7%,.
COc1cccc2cc(-c3nnc(-c4ccccc4)o3)c(=O)oc12,?,2.4%,2.1%,1.26µM*,28.3%
COCCCNc1nc(N)c([N+](=O)[O-])c(Nc2cc(OC)ccc2OC)n1,-6.3%,17.4%,1.7%,-9.4%,2.3%
Cc1ccc(C(=O)Nc2ccc(Cl)c(-c3nc4ncccc4o3)c2)c(C)c1,.,.,?,.,-16.2%
SMILES,Gal4-VP16 FLuc,GLP1R ag,GLP-1R inv ag,RORg inh,GLP1R cytotox
CCCCn1c(NCCO)nc2ccccc21,-3.0%,-0.1%,8.7%,27.2%,3.3%
CCOC(=O)/C(=C\c1ccccc1)NC(=O)c1ccccc1,5.0%,-0.6%,0.9%,19.1%,0.6%
S=C(NCc1ccccn1)Nc1ccccc1,?,9.1%,10.4%,14.1µM*,0.2%
CC(C)(C)N1C(=O)[C@H]2[C@H]3[C@H](O)[C@H](O)C/C(=N/NC(=O)OCc4ccccc4)[C@H]3CC[C@@H]2C1=O,6.7%[10 µM],.,.,22.9%[10 µM],.
CN1CCN(Cc2cc(Cl)c3cccnc3c2OC(=O)c2cccs2)CC1,12.6µM*,0.4%,?,4.47µM*,?
Cc1cc(NCCCN)nc(-c2ccccc2O)n1,12.2%,-4.9%,10µM*,0.1%,-15.5%
COC(=O)[C@H]1O[C@@H](c2cc(OC)c(C)c(OC)c2OCc2ccccc2)[C@H](C)[C@@H]2O[C@]12C,5.9%,.,.,18.7%,.
Cc1ccc(NC(=O)c2cc3nc(C)cc(C)n3n2)cc1,10µM*,2.3%,?,6.31µM*,-26.7%
COC(=O)c1cc(C(=O)N2CCN(c3ccccc3OC)CC2)cc([N+](=O)[O-])c1,1.5%,22.4%,1µM*,-12.6%,?
Cc1cccc(N(C(=O)c2nsc(Cl)c2Cl)C(C(=O)NC2CCCC2)c2ccc(O)cc2)c1C (centres undefined),-11.7%,-12.4%,8.91µM*,30.3%,-21.1%
Cc1cccnc1NC(=O)c1sc2ccccc2c1Cl,8.91µM*,11.3%,21.7%,8.91µM*,3.9%
Cc1ccc(CNC(=O)CCCN2C(=O)c3cccnc3Oc3ccc(Cl)cc32)cc1,.,.,-4.9%,.,-15.8%
COc1ccc(C2=Nn3c(nnc3-c3cccc(OC)c3OC)SC2)cc1OC,4.3%,.,.,-5.8%,.
COc1ccc(C(=O)NC(=S)Nc2ccc(CN3CCOCC3)cc2)cc1,?,3.0%,-16.7%,11.2µM*,0.0%
Cc1ccccc1NC(=O)CSc1nc(=O)n(CCN2CCOCC2)c2c1CCC2,.,.,-3.5%,.,-0.5%
CC1CN(C(=S)Nc2ccc(SC(F)F)cc2)CC(C)O1 (centres undefined),-8.4%,6.8%,-21.2%,11.2µM*,5.3%
COc1ccc(-c2nc3sc(CCNC(=O)c4ccco4)c(C)n3n2)cc1,.,1.6%,-23.0%,.,-21.1%
Cc1ccsc1/C=N/NC(=O)c1ccc([N+](=O)[O-])cc1,4.47µM*,2.3%,20.2%,1µM*,-7.0%
Cc1ccc(S(=O)(=O)CC#CCOC(=O)c2ccc([N+](=O)[O-])cc2)cc1,?,.,.,10µM*,.
